In the supplement of paper PMC10849652:
Targets with a hit are over-represented here; the source holds about 7,900 in all. About 0.6% of all pairs of compound and target were hits.

What was measured:
Assay in all cases: log2 fold change, soluble protein after heating vs DMSO (PISA); higher = thermal stabilisation; K562 cells, 10 uM, 30 min; active = over 0.2 and 3.5 SD of the protein, either way, in both replicates (recomputed)
IRAK-1-4 Inhibitor I = compound: C1COCCN1CCN2C3=CC=CC=C3N=C2NC(=O)C4=CC(=CC=C4)[N+](=O)[O-] [IRAK-1-4 Inhibitor I]
Procedure, shortened: (§1)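 K562 cells (2×10^6 cells/mL) were treated with 10 μM compound for 30 min, and aliquots were heated for 3 min over 48°C-58°C. Pooled aliquots were extracted in PBS with 0.5% NP-40 at 4°C, and the supernatant after 21,000xg for 90 min was measured by TMTpro 16plex LC-MS/MS with channel sums equalised. Reported thermal stability, relative to control samples and from duplicates, is a log2 fold change.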

ibrutinib = compound: C=CC(=O)N1CCC[C@@H](n2nc(-c3ccc(Oc4ccccc4)cc3)c3c(N)ncnc32)C1 [ibrutinib]
Procedure, shortened: as §1

[1] = compound: CC(=O)c1cnc2ccc(-c3cc(Cl)c(O)c(Cl)c3)nc2c1N[C@H]1CC[C@H](CN(C)C)CC1
Procedure, shortened: as §1

ralimetinib = compound: CC(C)(C)Cn1c(N)nc2ccc(-c3[nH]c(C(C)(C)C)nc3-c3ccc(F)cc3)nc21 [ralimetinib]
Procedure, shortened: as §1

[2] = compound: CC(C)(O)CC(=O)NCCn1ccc2ncnc(Nc3ccc(Oc4cccc(C(F)(F)F)c4)c(Cl)c3)c21
Procedure, shortened: as §1

[3] = compound: CC(C)C1=C2N=C(C=C(N2N=C1)NCC3=CC=CC=C3)NCCCCCCN
Procedure, shortened: as §1

[4] = compound: CC(C)C[C@@H](C=O)NC(=O)[C@H](CC(C)C)NC(=O)[C@H](CC(C)C)NC(=O)OCc1ccccc1
Procedure, shortened: as §1

pinometostat = compound: CC(C)N(C[C@H]1O[C@@H](n2cnc3c(N)ncnc32)[C@H](O)[C@@H]1O)[C@H]1C[C@@H](CCc2nc3cc(C(C)(C)C)ccc3[nH]2)C1 [pinometostat]
Procedure, shortened: as §1

[5] = compound: CC1=C(C(CC(=O)N1)C2=CC=C(C=C2)C(F)(F)F)C(=O)NC3=C(C=C4C(=C3)C=NN4)F
Procedure, shortened: as §1

[6] = compound: CC1=C(C2=C(C=C1)C(=O)C3=CC=CC=C3N2CCCN)C
Procedure, shortened: as §1

[7] = compound: CC1=C(C=C(C=C1)NC(=O)C2=CC(=CC=C2)C(C)(C)C#N)NC3=CC4=C(C=C3)N=CN(C4=O)C
Procedure, shortened: as §1

[8] = compound: CC1=C(C=C(C=C1)NC(=O)C2=CC(=CC=C2)N(C)C)NC(=O)C3=CC=C(C=C3)O
Procedure, shortened: as §1

[9] = compound: CC1=CC=C(C=C1)SC2=C3C=C(SC3=CN=C2)C(=O)N
Procedure, shortened: as §1

[10] = compound: CC1=NC(=CC=C1)C2=C(N=C(N2)C(C)(C)C)C3=CC4=NC=CN=C4C=C3
Procedure, shortened: as §1

Nexturastat A = compound: CCCCN(Cc1ccc(C(=O)NO)cc1)C(=O)Nc1ccccc1 [Nexturastat A]
Procedure, shortened: as §1

vemurafenib = compound: CCCS(=O)(=O)Nc1ccc(F)c(C(=O)c2c[nH]c3ncc(-c4ccc(Cl)cc4)cc23)c1F [vemurafenib]
Procedure, shortened: as §1

[11] = compound: CCCS(=O)(=O)Nc1ccc(F)c(C(=O)c2c[nH]c3ncc(Cl)cc23)c1F
Procedure, shortened: as §1

[12] = compound: CCCc1cc(C)[nH]c(=O)c1CNC(=O)c1cc(-c2ccnc(N3CCN(C)CC3)c2)cc2c1cnn2C(C)C
Procedure, shortened: as §1

givinostat = compound: CCN(CC)Cc1ccc2cc(COC(=O)Nc3ccc(C(=O)NO)cc3)ccc2c1 [givinostat]
Procedure, shortened: as §1

barasertib = compound: CCN(CCCOc1ccc2c(Nc3cc(CC(=O)Nc4cccc(F)c4)[nH]n3)ncnc2c1)CCOP(=O)(O)O [barasertib]
Procedure, shortened: as §1

Measured: log2 fold change

ALG11 (UniProt Q2TAA5)
inactive: IRAK-1-4 Inhibitor I 0.003 | ibrutinib 0.09 | [1] 0.053 | ralimetinib -0.014 | [2] -0.112 | [3] 0.037 | [4] -0.064 | pinometostat 0.032 | [5] 0.002 | [7] 0.006 | [8] -0.018 | [9] -0.041 | [10] 0.013 | Nexturastat A -0.004 | vemurafenib 0.053 | [11] 0.019 | [12] -0.04 | givinostat 0 | barasertib 0.043
active: [6] 0.23

ARFGEF1 (UniProt Q9Y6D6)
inactive: IRAK-1-4 Inhibitor I 0.016 | ibrutinib -0.061 | [1] 0.036 | ralimetinib 0.132 | [2] -0.018 | [3] 0.051 | [4] -0.019 | pinometostat 0.001 | [5] -0.065 | [6] 0.07 | [7] -0.03 | [8] -0.013 | [9] -0.014 | [10] 0 | Nexturastat A -0.042 | vemurafenib 0.035 | [11] 0.041 | [12] 0.155 | givinostat 0.029 | barasertib -0.015

BAIAP2 (UniProt Q9UQB8)
UniProt Q9UQB8, sequence (Q9UQB8 whole entry, looked up): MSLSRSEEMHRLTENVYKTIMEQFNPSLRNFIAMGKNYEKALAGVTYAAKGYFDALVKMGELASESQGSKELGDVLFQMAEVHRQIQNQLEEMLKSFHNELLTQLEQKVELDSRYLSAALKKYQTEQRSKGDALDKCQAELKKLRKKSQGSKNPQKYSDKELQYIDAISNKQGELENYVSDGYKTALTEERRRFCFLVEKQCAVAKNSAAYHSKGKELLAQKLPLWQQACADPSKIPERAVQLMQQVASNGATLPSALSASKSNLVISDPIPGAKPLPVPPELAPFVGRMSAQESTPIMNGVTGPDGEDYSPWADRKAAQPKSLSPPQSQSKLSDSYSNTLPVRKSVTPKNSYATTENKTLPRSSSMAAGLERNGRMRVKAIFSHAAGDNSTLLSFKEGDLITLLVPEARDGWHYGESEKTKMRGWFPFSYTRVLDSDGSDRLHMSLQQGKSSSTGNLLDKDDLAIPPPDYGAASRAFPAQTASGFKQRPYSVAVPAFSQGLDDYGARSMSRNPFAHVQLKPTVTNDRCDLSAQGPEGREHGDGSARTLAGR
active: [1] -0.265
inactive: IRAK-1-4 Inhibitor I -0.016 | ibrutinib -0.032 | ralimetinib -0.034 | [2] -0.033 | [3] -0.056 | [4] 0.062 | pinometostat 0 | [5] 0.001 | [6] 0.041 | [7] -0.019 | [8] 0.01 | [9] 0.007 | [10] -0.012 | Nexturastat A 0.041 | vemurafenib 0.021 | [11] 0.068 | [12] 0.048 | givinostat 0.029 | barasertib 0.048

BRK1 isoform 2 (UniProt Q8WUW1)
UniProt Q8WUW1, sequence (Q8WUW1 whole entry, looked up): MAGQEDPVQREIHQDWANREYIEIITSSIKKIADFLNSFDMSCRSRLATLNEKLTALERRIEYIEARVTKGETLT
inactive: IRAK-1-4 Inhibitor I -0.026 | ibrutinib -0.004 | [1] -0.045 | ralimetinib -0.037 | [2] -0.018 | [3] 0.058 | [4] -0.053 | pinometostat -0.157 | [5] 0.064 | [6] 0.145 | [7] -0.055 | [8] -0.076 | [9] 0.103 | [10] 0.069 | Nexturastat A -0.02 | vemurafenib 0.044 | [11] -0.004 | [12] 0.002 | givinostat 0.022 | barasertib 0.032

AP2B1 isoform 2 (UniProt P63010)
inactive: IRAK-1-4 Inhibitor I -0.002 | ibrutinib 0.025 | [1] -0.034 | ralimetinib 0 | [2] 0.008 | [3] 0.029 | [4] 0.005 | pinometostat 0.011 | [5] 0.027 | [6] 0.035 | [7] 0.016 | [8] 0.018 | [9] 0.021 | [10] 0.018 | Nexturastat A 0.033 | vemurafenib 0.031 | [11] 0.039 | [12] -0.021 | givinostat 0.015 | barasertib -0.013

AFG1L (UniProt Q8WV93)
inactive: IRAK-1-4 Inhibitor I 0.014 | ibrutinib -0.016 | [1] -0.135 | ralimetinib -0.134 | [2] -0.091 | [4] 0.146 | pinometostat 0.023 | [5] 0.057 | [6] -0.056 | [7] 0.036 | [8] 0.037 | [9] 0.042 | [10] 0.015 | Nexturastat A -0.122 | vemurafenib 0.115 | [11] 0.041 | [12] -0.018 | givinostat 0.013 | barasertib 0.01
active: [3] -0.385

APLP2 (UniProt Q06481)
inactive: IRAK-1-4 Inhibitor I -0.073 | ibrutinib -0.005 | [1] -0.004 | ralimetinib 0.086 | [2] 0.133 | [3] 0.167 | [4] 0.062 | pinometostat 0 | [5] -0.017 | [6] -0.225 | [7] 0.088 | [8] -0.043 | [9] -0.003 | [10] -0.009 | Nexturastat A -0.053 | vemurafenib -0.033 | [11] 0.011 | [12] 0.018 | givinostat -0.041 | barasertib -0.04

ARL1 (UniProt P40616)
UniProt P40616, sequence (P40616 whole entry, looked up): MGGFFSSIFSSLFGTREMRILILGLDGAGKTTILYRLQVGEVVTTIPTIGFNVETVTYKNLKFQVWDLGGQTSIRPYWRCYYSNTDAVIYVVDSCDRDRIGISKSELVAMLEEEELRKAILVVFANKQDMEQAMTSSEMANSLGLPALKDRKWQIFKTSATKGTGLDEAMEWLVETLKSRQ
inactive: IRAK-1-4 Inhibitor I 0.007 | ibrutinib -0.031 | [1] -0.06 | ralimetinib 0.029 | [2] -0.09 | [3] 0.044 | [4] -0.049 | pinometostat -0.039 | [5] -0.065 | [6] 0.066 | [7] 0.057 | [8] -0.012 | [9] 0.162 | [10] 0.054 | Nexturastat A -0.119 | vemurafenib 0.037 | [11] 0.116 | [12] 0.071 | givinostat 0.07 | barasertib 0.007

ATP9B (UniProt O43861)
UniProt O43861, sequence (O43861 whole entry, looked up): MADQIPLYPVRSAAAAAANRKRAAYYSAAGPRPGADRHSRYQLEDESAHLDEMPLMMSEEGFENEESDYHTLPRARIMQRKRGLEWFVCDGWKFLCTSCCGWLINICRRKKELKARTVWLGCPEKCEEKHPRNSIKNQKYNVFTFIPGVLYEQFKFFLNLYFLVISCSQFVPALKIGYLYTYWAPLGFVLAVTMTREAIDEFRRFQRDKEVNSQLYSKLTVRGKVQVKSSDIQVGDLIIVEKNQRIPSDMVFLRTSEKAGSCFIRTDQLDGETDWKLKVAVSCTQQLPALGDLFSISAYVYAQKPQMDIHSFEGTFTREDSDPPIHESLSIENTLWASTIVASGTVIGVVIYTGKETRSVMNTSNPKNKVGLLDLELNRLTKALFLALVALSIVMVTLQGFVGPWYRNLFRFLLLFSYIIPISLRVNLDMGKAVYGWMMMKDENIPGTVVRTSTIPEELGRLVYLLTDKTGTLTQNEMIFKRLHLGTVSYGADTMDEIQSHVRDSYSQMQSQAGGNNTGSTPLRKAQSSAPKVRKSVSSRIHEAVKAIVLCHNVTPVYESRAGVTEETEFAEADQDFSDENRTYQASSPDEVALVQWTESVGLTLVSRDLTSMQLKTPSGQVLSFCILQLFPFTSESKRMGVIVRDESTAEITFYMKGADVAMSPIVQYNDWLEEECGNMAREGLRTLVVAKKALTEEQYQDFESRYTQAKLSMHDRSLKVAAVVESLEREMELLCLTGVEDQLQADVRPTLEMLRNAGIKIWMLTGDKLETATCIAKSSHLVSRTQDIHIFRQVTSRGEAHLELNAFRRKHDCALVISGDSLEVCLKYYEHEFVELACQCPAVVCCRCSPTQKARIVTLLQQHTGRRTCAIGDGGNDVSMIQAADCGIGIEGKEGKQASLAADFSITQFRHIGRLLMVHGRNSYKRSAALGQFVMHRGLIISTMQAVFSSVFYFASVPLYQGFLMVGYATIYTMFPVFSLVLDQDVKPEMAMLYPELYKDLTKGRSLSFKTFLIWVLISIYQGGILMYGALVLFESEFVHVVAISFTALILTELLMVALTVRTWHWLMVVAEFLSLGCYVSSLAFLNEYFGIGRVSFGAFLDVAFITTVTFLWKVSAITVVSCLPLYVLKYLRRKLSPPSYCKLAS
inactive: IRAK-1-4 Inhibitor I 0.061 | ibrutinib -0.068 | [1] -0.034 | ralimetinib -0.077 | [2] -0.054 | [3] -0.071 | [4] -0.024 | pinometostat -0.064 | [5] -0.004 | [6] 0.003 | [7] -0.185 | [8] -0.007 | [9] -0.054 | [10] 0.061 | Nexturastat A 0.013 | vemurafenib -0.05 | [11] 0.01 | [12] -0.03 | givinostat 0.085 | barasertib 0.013

AARSD1 isoform 3 (UniProt Q9BTE6)
inactive: IRAK-1-4 Inhibitor I 0.002 | ibrutinib -0.074 | [1] 0.029 | ralimetinib -0.038 | [2] -0.017 | [3] -0.177 | [4] 0.069 | pinometostat -0.01 | [5] -0.027 | [6] -0.126 | [7] 0.016 | [8] -0.04 | [9] -0.003 | [10] 0.034 | Nexturastat A -0.077 | vemurafenib 0.003 | [11] 0.122 | [12] 0.03 | barasertib 0.032
active: givinostat -0.273

BRD8 (UniProt Q9H0E9)
UniProt Q9H0E9, sequence (Q9H0E9 whole entry, looked up): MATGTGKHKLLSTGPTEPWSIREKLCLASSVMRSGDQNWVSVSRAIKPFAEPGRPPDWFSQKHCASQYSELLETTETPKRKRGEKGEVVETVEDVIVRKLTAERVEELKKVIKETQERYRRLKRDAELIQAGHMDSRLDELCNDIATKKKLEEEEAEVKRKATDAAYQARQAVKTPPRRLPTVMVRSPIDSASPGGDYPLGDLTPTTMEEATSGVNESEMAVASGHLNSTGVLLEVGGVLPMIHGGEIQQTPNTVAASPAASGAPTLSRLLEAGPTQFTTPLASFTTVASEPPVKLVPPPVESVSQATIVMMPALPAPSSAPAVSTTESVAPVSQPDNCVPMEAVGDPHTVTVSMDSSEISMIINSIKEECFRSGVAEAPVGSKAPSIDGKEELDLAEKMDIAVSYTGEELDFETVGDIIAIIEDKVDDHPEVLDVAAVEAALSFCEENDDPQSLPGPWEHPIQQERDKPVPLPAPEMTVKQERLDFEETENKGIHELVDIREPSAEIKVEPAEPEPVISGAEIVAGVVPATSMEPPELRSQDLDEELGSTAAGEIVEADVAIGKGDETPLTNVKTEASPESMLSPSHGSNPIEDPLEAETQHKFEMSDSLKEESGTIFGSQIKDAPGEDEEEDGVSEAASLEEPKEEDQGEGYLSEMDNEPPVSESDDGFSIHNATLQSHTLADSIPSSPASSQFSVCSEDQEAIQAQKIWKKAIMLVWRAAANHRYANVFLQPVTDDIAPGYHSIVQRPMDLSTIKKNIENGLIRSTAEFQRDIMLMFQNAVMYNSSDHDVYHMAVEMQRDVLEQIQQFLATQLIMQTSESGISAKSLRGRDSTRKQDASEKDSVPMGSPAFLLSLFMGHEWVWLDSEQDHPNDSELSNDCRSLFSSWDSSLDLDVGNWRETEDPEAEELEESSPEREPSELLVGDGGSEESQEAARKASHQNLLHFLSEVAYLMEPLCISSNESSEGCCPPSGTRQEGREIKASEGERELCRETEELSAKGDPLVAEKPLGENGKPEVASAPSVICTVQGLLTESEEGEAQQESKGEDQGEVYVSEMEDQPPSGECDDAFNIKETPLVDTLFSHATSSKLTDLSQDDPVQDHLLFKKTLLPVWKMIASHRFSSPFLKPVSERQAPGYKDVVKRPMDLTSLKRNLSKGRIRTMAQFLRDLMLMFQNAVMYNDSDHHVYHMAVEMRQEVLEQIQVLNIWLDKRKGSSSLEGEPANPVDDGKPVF
inactive: IRAK-1-4 Inhibitor I 0 | ibrutinib -0.014 | [1] -0.009 | ralimetinib -0.022 | [2] -0.012 | [3] -0.013 | [4] 0.098 | pinometostat 0.001 | [5] 0.03 | [6] -0.019 | [7] 0.002 | [8] 0.026 | [9] -0.01 | [10] 0.017 | Nexturastat A -0.098 | vemurafenib 0.027 | [11] 0.01 | [12] 0.002 | givinostat -0.153 | barasertib -0.026

ATP7B (UniProt P35670)
inactive: IRAK-1-4 Inhibitor I -0.022 | ibrutinib -0.033 | [1] 0.077 | ralimetinib 0.043 | [2] 0.003 | [3] 0.011 | [4] 0.015 | pinometostat 0.056 | [5] -0.124 | [6] 0.061 | [7] -0.005 | [8] -0.113 | [9] 0.028 | [10] 0.032 | Nexturastat A -0.013 | vemurafenib -0.001 | [11] 0.032 | [12] 0.036 | givinostat -0.005 | barasertib -0.02

ATP13A3 (UniProt Q9H7F0)
UniProt Q9H7F0, sequence (Q9H7F0 whole entry, looked up): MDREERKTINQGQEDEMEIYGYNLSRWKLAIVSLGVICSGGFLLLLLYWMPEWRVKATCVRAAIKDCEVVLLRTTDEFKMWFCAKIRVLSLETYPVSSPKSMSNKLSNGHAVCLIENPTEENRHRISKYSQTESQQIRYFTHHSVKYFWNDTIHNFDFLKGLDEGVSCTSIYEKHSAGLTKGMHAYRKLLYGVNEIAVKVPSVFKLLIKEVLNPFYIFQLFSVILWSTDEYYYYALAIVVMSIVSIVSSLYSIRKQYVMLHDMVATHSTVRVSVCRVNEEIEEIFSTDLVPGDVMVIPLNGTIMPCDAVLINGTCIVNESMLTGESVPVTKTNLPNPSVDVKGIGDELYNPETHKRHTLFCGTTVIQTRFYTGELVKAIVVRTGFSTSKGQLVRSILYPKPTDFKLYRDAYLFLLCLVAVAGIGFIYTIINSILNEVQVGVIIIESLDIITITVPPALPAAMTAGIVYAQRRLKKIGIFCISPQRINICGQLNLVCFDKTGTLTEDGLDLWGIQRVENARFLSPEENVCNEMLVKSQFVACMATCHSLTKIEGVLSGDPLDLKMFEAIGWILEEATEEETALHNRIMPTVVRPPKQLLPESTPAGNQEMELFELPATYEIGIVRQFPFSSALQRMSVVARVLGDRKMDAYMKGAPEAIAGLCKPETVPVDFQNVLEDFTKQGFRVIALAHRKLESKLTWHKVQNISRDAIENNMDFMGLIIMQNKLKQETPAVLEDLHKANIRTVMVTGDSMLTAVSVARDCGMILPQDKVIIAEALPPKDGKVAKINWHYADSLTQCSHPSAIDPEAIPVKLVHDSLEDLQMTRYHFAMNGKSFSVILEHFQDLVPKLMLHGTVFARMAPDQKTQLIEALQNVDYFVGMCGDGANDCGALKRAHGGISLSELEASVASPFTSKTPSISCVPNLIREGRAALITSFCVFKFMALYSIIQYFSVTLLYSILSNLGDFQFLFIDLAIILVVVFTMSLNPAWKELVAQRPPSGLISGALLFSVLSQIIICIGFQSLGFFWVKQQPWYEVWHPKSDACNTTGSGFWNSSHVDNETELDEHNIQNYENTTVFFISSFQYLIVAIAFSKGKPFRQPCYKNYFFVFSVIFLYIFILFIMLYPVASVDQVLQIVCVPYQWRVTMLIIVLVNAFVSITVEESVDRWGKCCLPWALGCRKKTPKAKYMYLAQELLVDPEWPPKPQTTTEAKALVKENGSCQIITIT
inactive: IRAK-1-4 Inhibitor I 0.043 | ibrutinib -0.005 | [1] 0.004 | ralimetinib -0.032 | [2] -0.136 | [3] -0.199 | [4] 0.073 | pinometostat -0.007 | [5] 0.042 | [6] -0.035 | [7] 0.027 | [8] 0.031 | [9] -0.068 | [10] 0.012 | Nexturastat A -0.042 | vemurafenib -0.014 | [11] -0.02 | [12] -0.076 | givinostat 0.025 | barasertib -0.001

ACAD9 (UniProt Q9H845)
inactive: IRAK-1-4 Inhibitor I 0.01 | ibrutinib 0.005 | [1] -0.041 | ralimetinib -0.034 | [2] 0.007 | [3] 0.002 | [4] -0.036 | pinometostat -0.028 | [5] -0.012 | [6] 0.028 | [7] -0.022 | [8] 0.007 | [9] 0.007 | [10] -0.001 | Nexturastat A -0.061 | vemurafenib 0.053 | [11] -0.019 | [12] -0.009 | givinostat -0.012 | barasertib -0.011

AP2A1 (UniProt O95782)
inactive: IRAK-1-4 Inhibitor I -0.054 | ibrutinib 0.01 | [1] -0.14 | ralimetinib 0.052 | [2] 0.027 | [3] 0.023 | [4] -0.06 | pinometostat 0 | [5] 0.01 | [6] 0.081 | [7] 0.024 | [8] -0.016 | [9] 0.004 | [10] 0.084 | Nexturastat A 0.048 | vemurafenib 0.009 | [11] 0.03 | [12] -0.003 | givinostat 0.008 | barasertib -0.028

ARHGAP1 (UniProt Q07960)
UniProt Q07960, sequence (Q07960 whole entry, looked up): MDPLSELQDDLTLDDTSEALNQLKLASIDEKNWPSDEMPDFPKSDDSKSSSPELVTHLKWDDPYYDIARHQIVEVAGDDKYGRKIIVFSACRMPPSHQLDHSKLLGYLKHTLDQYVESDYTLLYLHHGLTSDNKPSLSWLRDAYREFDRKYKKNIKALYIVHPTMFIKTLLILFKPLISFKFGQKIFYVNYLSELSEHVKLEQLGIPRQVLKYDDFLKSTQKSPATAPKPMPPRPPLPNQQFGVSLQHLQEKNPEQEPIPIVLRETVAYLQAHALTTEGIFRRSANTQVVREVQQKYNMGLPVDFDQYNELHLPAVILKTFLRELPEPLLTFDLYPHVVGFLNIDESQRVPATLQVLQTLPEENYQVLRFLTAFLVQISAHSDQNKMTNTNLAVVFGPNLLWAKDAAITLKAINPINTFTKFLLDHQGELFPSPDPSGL
inactive: IRAK-1-4 Inhibitor I 0.025 | ibrutinib -0.014 | [1] -0.049 | ralimetinib -0.022 | [2] -0.014 | [3] 0.162 | [4] 0.023 | pinometostat 0 | [5] -0.011 | [6] -0.014 | [7] -0.024 | [8] -0.022 | [9] -0.009 | [10] 0.012 | Nexturastat A 0.03 | vemurafenib 0.002 | [11] 0.052 | [12] -0.018 | givinostat -0.014 | barasertib 0.006
